Results from PubChem BioAssay (NCI).
About 79,000 compounds went through this panel and 15% of them were active in at least one assay; those are over-represented in the sample as a whole. No stated cut-off is given here; in the data, active means growth inhibition above about 70%; inactive means the rest.

Experiments:
[1] = NCI Yeast Anticancer Drug Screen. Data for the rad50 strain (AID 155);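 further: 0% = growth of vehicle-only cultures of the same strain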; conditions: S. cerevisiae rad50 strain growth inhibition, active compounds read high; at 50.0 µM unless noted
Method in brief: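 Relative growth inhibition (compound vs vehicle) was measured in yeast with a defined repair-gene alteration.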

[2] = NCI Yeast Anticancer Drug Screen. Data for the mec2-1 strain (AID 157); conditions: S. cerevisiae mec2-1 strain, active compounds read high; at 50.0 µM unless noted
Method in brief: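 Compounds were applied to mec2-1 yeast cells. Their growth was then compared with that of vehicle-treated cultures to give growth inhibition.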

[3] = NCI Yeast Anticancer Drug Screen. Data for the sgs1 mgt1 strain (AID 161);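 further: 0% = growth of cultures given vehicle only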; conditions: S. cerevisiae sgs1 mgt1 strain, active compounds read high; at 50.0 µM unless noted
Method in brief: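 Percent growth inhibition was derived by comparing compound-exposed mutant yeast with vehicle-exposed cultures. The strain carries alterations in DNA damage repair.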

[4] = NCI Yeast Anticancer Drug Screen. Data for the cln2 rad14 strain (AID 165);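 further: 0% = growth equal to vehicle treated cultures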; conditions: S. cerevisiae cln2 rad14 strain, active compounds read high; at 50.0 µM unless noted
Method in brief: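 Strain: cln2 rad14 yeast, altered in cell cycle control and DNA damage repair. Read-out: growth inhibition vs vehicle.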

[5] = NCI Yeast Anticancer Drug Screen. Data for the bub3 strain (AID 167); conditions: S. cerevisiae bub3 mutant strain, active compounds read high; at 50.0 µM unless noted
Method in brief: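 Screening used yeast with an engineered genetic alteration affecting cell cycle control. Compound-exposed cultures were compared with vehicle cultures, and reduced growth was taken as inhibition.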

[6] = NCI Yeast Anticancer Drug Screen. Data for the mlh1 rad18 strain (AID 175); conditions: S. cerevisiae mlh1 rad18 strain growth inhibition, active compounds read high; at 50.0 µM unless noted
Method in brief: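 A repair-deficient yeast strain is exposed to test compound, and growth is scored relative to vehicle-treated controls.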

Measured: growth inhibition

COC(=O)C1CCOC(C)N1C(=O)OC(C)(C)C (stereo unspecified)
inactive: [1] 2.9% | [2] 0.75% | [3] 6.4% | [4] 11% | [5] 13.2% | [6] -34.5%

NC1=CNC(=O)C1
inactive: [1] 1.65% | [2] 1.45% | [3] -3.05% | [4] -1.65% | [5] 14.1% | [6] -7.4%

CC1=CC(C)(C)[C@H]2O[C@@]3(O)C[C@]4(C)[C@H]5C[C@@](C(C)C)(O[C@H]4c4ccoc4)O[C@H]4[C@]5(C3)O[C@@]1(O)[C@]24O
inactive: [1] 5.2% | [2] 0.45% | [3] -11.9% | [4] -14.8% | [5] -13.4% | [6] -3.5%

c1ccc2c(c1)ccc1c[n+]3ccccc3cc12
inactive: [1] 26.6% | [2] 23.1% | [3] 22.2% | [4] 44.5% | [5] 9.25% | [6] 61.9%

CCOC(=O)C(CC(C)C)NC(=O)c1c2nc3c(C(=O)NC(CC(C)C)C(=O)OCC)cc(NC(C)=O)c(C)c3oc-2c(C)c(=O)c1N (stereo unspecified)
inactive: [1] 8.4% | [2] 34.5% | [3] 34.6% | [4] -4.95% | [5] -6.5% | [6] 48.8%

C[N+]1(Cc2csc(-c3ccc(Cl)cc3)n2)CCCC1
inactive: [1] -12.5% | [2] -23.1% | [3] 4.55% | [4] 9.75% | [5] -5.7% | [6] -11.7%

Nc1ccccc1SC(CC(=O)c1ccc(-c2ccccc2)cc1)c1ccco1 (stereo unspecified)
inactive: [1] -18.4% | [2] -30.6% | [3] 17% | [4] -9.2% | [5] -7.6% | [6] -31.7%

Cc1cc(Cl)cc2c1OC(C)OC2=O (stereo unspecified)
inactive: [1] -7.85% | [2] 0.2% | [3] -17.6% | [4] -5.6% | [5] 11.6% | [6] 28.6%

CN(C)CCCC(=O)O
inactive: [1] -13.3% | [2] -45.4% | [3] -14.1% | [4] 2.8% | [5] -31.9% | [6] -0.35%

CC1CCC2C(C)C(=O)OC2C2(C)C(=O)C=CC12 (stereo unspecified)
inactive: [1] 11.9% | [2] -12.3% | [3] 13.7% | [4] 22.6% | [5] 2.7% | [6] -27.4%

CC1CN(S(=O)(=O)c2ccccc2)CCN1S(=O)(=O)c1ccccc1 (stereo unspecified)
inactive: [1] -9.65% | [2] -4.3% | [3] -8.35% | [4] -8.45% | [5] 1.5% | [6] -0.55%

O=C1OCC/C1=C/c1ccc(N=Nc2c(O)ccc3ccccc23)cc1
inactive: [1] 2.4% | [2] -6.05% | [3] 11.1% | [4] 5.5% | [5] 11.7% | [6] 7.05%

CCOc1ccc(C(=O)C[N+]2(CCc3ccccc3)CCOCC2)cc1
inactive: [1] -12.9% | [2] 6.3% | [3] 11.6% | [4] 6.2% | [5] -0.7% | [6] 41%

CCC(CC)/C(=N/Nc1ccc([N+](=O)[O-])cc1[N+](=O)[O-])C1=CCCCC1
inactive: [1] -8.3% | [2] -12.1% | [3] -5.1% | [4] -24.1% | [5] -7.3% | [6] -15.7%

COc1ccccc1-n1c(=O)c(N=Nc2ccc(C)cc2)c(O)n(-c2ccccc2C)c1=S
inactive: [1] -34.8% | [2] -10.5% | [3] -17.9% | [4] -44.1% | [5] 0% | [6] -37.5%

COC(=O)C(=O)C(C(=O)OC)C(=O)C(=O)Nc1ccccc1C(N)=O (stereo unspecified)
inactive: [1] -33.5% | [2] -7.55% | [3] -25.6% | [4] -10.2% | [5] -27.9% | [6] -21.2%

O=C(O)C1=Cc2ccccc2OC1
inactive: [1] 2.7% | [2] -19.9% | [3] -5.55% | [4] -27.2% | [5] -28.6% | [6] -4.7%

CC(=O)c1cccc(NC(=O)CCCCCCCCC(=O)Nc2cccc(C(C)=O)c2)c1
inactive: [1] -5.7% | [2] -0.7% | [3] -1.55% | [4] -49.5% | [5] -1.2% | [6] 2.95%

N#Cc1ccc(-c2ccc(C#N)cc2)cc1
inactive: [1] -19.4% | [2] -23.3% | [3] -14.1% | [4] 9.05% | [5] -20.1% | [6] 7.05%

COc1cc(C)c(O)c(C(=O)O)c1
inactive: [1] -3.7% | [2] -7.65% | [3] 2.25% | [4] 0.05% | [5] -1.45% | [6] -4.25%

COc1cc(CC2(C#N)c3ccccc3C=CN2C(=O)c2ccccc2)c(Oc2cc(CC3(C#N)c4ccccc4C=CN3C(=O)c3ccccc3)ccc2OC)cc1OC (stereo unspecified)
inactive: [1] 4.65% | [2] 8.85% | [3] 15.3% | [4] -5.6% | [5] 3.85% | [6] 32.9%

CNC(=O)C(C(=O)NC)c1ccccc1
inactive: [1] 8.05% | [2] -4.65% | [3] -1.15% | [4] -18.5% | [5] -2.9% | [6] 10.8%

CCc1ccc2c(c1)C(=O)c1ccccc1C2=O
inactive: [1] 4% | [2] 21.8% | [3] 11.1% | [4] -9.5% | [5] 25.7% | [6] 26.6%

CC1(C)SC=C2C1=CSC2(C)C
inactive: [1] 0.2% | [2] 2.1% | [3] -6.35% | [4] -26.2% | [5] 4.6% | [6] -3.65%

O=C(O)Cc1ccc(C(=O)O)cc1
inactive: [1] 21.2% | [2] -1.25% | [3] 5.8% | [4] -13.4% | [5] 13.2% | [6] 32.8%

Cn1c(=O)c(C(=O)Nc2nc(C34CC5CC(CC(C5)C3)C4)cs2)c(O)c2ccccc21
inactive: [1] -27.8% | [2] -28.6% | [3] -5.7% | [4] 11.1% | [5] -10% | [6] -30.6%

Cc1ccc(C(=O)O)cc1
inactive: [1] 2.95% | [2] -17% | [3] 0.65% | [4] -15.6% | [5] 8.85% | [6] -2.2%

O=S(=O)(N/N=C/c1cccc(Cl)c1Cl)c1ccccc1
inactive: [1] 9.3% | [2] 3% | [3] 4.4% | [4] -37.6% | [5] 3.5% | [6] 21.5%

CC(=O)c1cc(Cc2cc(C)cc(C)c2O)c(O)c(Cc2cc(C)cc(C)c2O)c1
inactive: [1] 18.9% | [2] 11.6% | [3] 28.9% | [4] 33.7% | [5] 17.4% | [6] 4.05%

CCCCOC(=O)c1cccc(C)c1
inactive: [1] -3% | [2] 4.4% | [3] -4.35% | [4] -38.1% | [5] 2.6% | [6] -0.9%

COc1ccc(NC(=O)CC/C(CC(=O)c2ccco2)=N/NC(=O)C(N)=O)cc1
inactive: [1] -4% | [2] -10.4% | [3] -15.8% | [4] -7.15% | [5] -14.1% | [6] -18.1%

CC(C)CC(NC=O)C(=O)O (stereo unspecified)
inactive: [1] 11.2% | [2] 1.85% | [3] -0.4% | [4] 9.45% | [5] -0.3% | [6] 8.35%

COc1ccc(Cl)c2c(=O)c3ccccc3[nH]c12
inactive: [1] -3.45% | [2] 7.65% | [3] 2.5% | [4] -35.1% | [5] -12.3% | [6] 12.8%

Cc1ccc(S(=O)(=O)NNC(=O)CCn2[nH]c(=O)c(Cl)c(Cl)c2=O)cc1
inactive: [1] -16.9% | [2] -9.65% | [3] -8.1% | [4] -38.1% | [5] -0.3% | [6] -12.1%

O=C(OC1CCCCCCC1OC(=O)c1ccc([N+](=O)[O-])cc1)c1ccc([N+](=O)[O-])cc1 (stereo unspecified)
inactive: [1] 7.05% | [2] 1.85% | [3] 6.4% | [4] 11.8% | [5] -4.8% | [6] 1.7%

CC1(C)OC2C(/C=C\C(=O)c3ccccc3)OC(n3ccc(=O)[nH]c3=O)C2O1 (stereo unspecified)
inactive: [1] -36.6% | [2] 10.3% | [3] 5.6% | [4] 13.4% | [5] -1.55% | [6] -1.5%

O=C(O)/C=C/C(=O)NCCCCCCNC(=O)/C=C/C(=O)O
inactive: [1] 4.55% | [2] -26.4% | [3] 2% | [4] -8.7% | [5] -16.9% | [6] -15.1%

CCN(CC)C(=O)c1c(N2CCOCC2)cc(N(CC)CC)oc1=O
inactive: [1] -10.2% | [2] -8.25% | [3] -46.6% | [4] -8.85% | [5] -37.9% | [6] -40.6%

O=C1N=CN=C2C=CC(Cl)=C(I)C12 (stereo unspecified)
inactive: [1] 0.85% | [2] 16.1% | [3] 19.5% | [4] 5.35% | [5] 29.9% | [6] 4.15%

O=C(Cn1c(=O)ccn(C2OC(CO)C(O)C2F)c1=O)c1ccc(F)cc1 (stereo unspecified)
inactive: [1] -2.5% | [2] 0.3% | [3] -30.9% | [4] -48.8% | [5] 0.6% | [6] 3.1%

Cc1ccc(C2SC(N)=Nc3c2c(C)nn3C(=O)c2ccc(Cl)cc2)cc1 (stereo unspecified)
inactive: [1] -36.1% | [2] -42% | [3] -16.4% | [4] -33.5% | [5] -27.6% | [6] -24.9%
